# Measured values published in the supplement of paper PMC10105736.
# Unmarked numbers belong to inactive results.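 How the source made its calls: active = MAPPIT score above the 99th percentile of random reference set scores in the same batch; inactive = at or below it.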
# B1: Cbp80 (protein)
# chain: MSRRRAHDTEDEGYDHRRNKRRRVSENQEIEDRLESLILRVGERSTSSVESNLEGLVSVLEADLGTFRLKILRILSDCAVRMPEKCTVYTTLVGLLNAKNYKFGGEFVDHMVKTFKESLKMCRWDAARYSLRFLADLVNCHVISATSLLQLLDTMIDVSNEDTVPQVRRDWFVFAVLSTLPWVGRDLYEKKESALESLLLRIEVYLNKRSKKHHNALRVWSSDAPHPQEEYLDCLWAQIRKLRQDNWAEKHIPRPYLVFDSILCEALQHNLPTIVPPPHHDNFEYPMPWVVYRMFDYTDCPDGPNLPGAHSIERFLIEEHLHHIIETYHHERKDCAAQLLSFPYKHKIPLEYCIVEVVFAELFHMPTPRYLDICYGSILIELCKLQPATLPQVLAQATEILFMRIDSMNTSCFDRFVNWFSYHLSNFKFTWSWDEWDSCLLLDGEHPRPKFIQEVLQKCLRLSYHQRITEMMPTTYAKLIPLTPVPNYKYANEEAANLPGTTVAHQLVVAIRQKCTPEEVVNILKDIPNSGYSGEEMSDGSFNALKIDVFVQTLLNLGSKSFSHSFAAISKFHSVFRALAETEEAQICILHNIFELWSSHQQMMVVLIDKLLKLQIVDCSAVATWIFSKEMTGEFTKLYLWEILHLTIKKMNKHVIKLNTELSEAKEKLAKADSSSSDSEDDSSHKRKKPITHADKPSEEVVERMEEKLEAANVNQKRLFLIVFQRFIMILSEHLLRSDTDGRDPDTDWYRWTIGRLQQVFLMHHEQVQKYSSTLETLLFTSDLDTHILEVFQQFVALRA
# B2: Fer1HCH (protein)
# chain: MVKLIASLLLLAVVAQAYGDFKCSLAVPEITKDWVDMKDACIKGMRNQIQEEINASYQYLAMGAYFSRDTVNRPGFAEHFFKAAKEEREHGSKLVEYLSMRGQLTEGVSDLINVPTVAKQEWTDGAAALSDALDLEIKVTKSIRKLIQTCENKPYNHYHLVDYLTGVYLEEQLHGQRELAGKLTTLKKMMDTNGELGEFLFDKTL
# B3: Vha55 (protein)
# chain: MNAQQAQREHVLAVSRDFISQPRLTYKTVSGVNGPLVILDEVKFPKFAEIVQLRLADGTVRSGQVLEVSGSKAVVQVFEGTSGIDAKNTLCEFTGDILRTPVSEDMLGRVFNGSGKPIDKGPPILAEDFLDIQGQPINPWSRIYPEEMIQTGISAIDVMNSIARGQKIPIFSAAGLPHNEIAAQICRQAGLVKLPGKSVLDDHTDNFAIVFAAMGVNMETARFFKQDFEENGSMENVCLFLNLANDPTIERIITPRLALTAAEFLAYQCEKHVLVILTDMSSYAEALREVSAAREEVPGRRGFPGYMYTDLATIYERAGRVEGRNGSITQIPILTMPNDDITHPIPDLTGYITEGQIYVDRQLHNRQIYPPVNVLPSLSRLMKSAIGEGMTRKDHSDVSNQLYACYAIGKDVQAMKAVVGEEALTPDDLLYLEFLTKFEKNFISQGNYENRTVFESLDIGWQLLRIFPKEMLKRIPASILAEFYPRDSRH
# B4: frj (protein)
# chain: MSIDDVIYVICLLGCIGAGSYVKKIADEGQRKLVSTGLGVLVVVIVSGLHSLHCFVSLALGTAAVLLVHPSKGHLVTFAVMFGYLVFFRIFDFYFGIPGHTNMIQMILTLKVSGIAFEKTAAWKRLQAHDEQKKNDQRDVHQESPIEITDYDVELQSLSAAEILHYSFNYIGVLTGPYYRYRTYRDYFEMPFKTYAPTVEATLEKLKYAVFYCALYLATNYMWPLDYALSDEFFNDRSFVYRLLYVWPTFFTFRARIYTGLTLSECVCTMAGFGAYPDESDPNNGEGPRKRYQHLKRDADKHTYNFTTIVNTRVLEVERCWTFREGMKHWNVCVQYWLAVNVYKLFPSKKYRTGATLLCSAYWHGFRPGHYFCIMGAPFYVSLEDMWDKLVRKSATGTSRRVIDVIFWIFKWFAFSYLGEAFLLSSFGNIWRFYSSVYHIGYISWAAMTALGFYLTSQRKAAERRKKRAAEKAAGGDGIAAAIEKEKAQ
# B5: Inx7 (protein)
# chain: MLNTFSSVRQYLKFDLTRVVIDNIVFKLHYRWTFVILLVATLLITSRQYIGEHIQCLSDGVVSPVINTFCFFTPTFTVVRDQNQTAYRPGSEPPGIGAFDPEKDTIKRHAYYQWVPFVLFFQALCFYIPHALWKSWEGGRIKALVFGLRMVGLTRYLKNDSLRIGKLNIPSMAEAEERVKDIRRTMIDRMRLNQSWGAHLVFAEVLNLINLLLQITWTNRFLGGQFLTLGPHALKNRWSDELSVLDLVFPKITKCKFHKFGDSGSIQMHDALCVMALNIMNEKIYIILWFWYAFLLIVTVLGLLWRILTLCFYRNVTFTRWSLYWAKPGQLDENELLAVIDKCNFSNWMFLFFLRSNLSEFLFKKVIYHLASEFPNPDHDNDVNAYREAPPTPAKNRYPELSGLDTIDSPLLHLRRNGSPSAGGAQGPSTSDMAKLPV
# B6: Sxl (protein)
# chain: MYGNNNPGSNNNNGGYPPYGYNNKSSGGRGFGMSHSLPSGMSRYAFSPQDTEFSFPSSSSRRGYNDFPGCGGSGGNGGSANNLGGGNMCHLPPMASNNSLNNLCGLSLGSGGSDDLMNDPRASNTNLIVNYLPQDMTDRELYALFRAIGPINTCRIMRDYKTGYSFGYAFVDFTSEMDSQRAIKVLNGITVRNKRLKVSYARPGGESIKDTNLYVTNLPRTITDDQLDTIFGKYGSIVQKNILRDKLTGRPRGVAFVRYNKREEAQEAISALNNVIPEGGSQPLSVRLAEEHGKAKAAHFMSQMGVVPANVPPPPPQPPAHMAAAFNMMHRGRSIKSQQRFQNSHPYFDAKKFI
# Columns and labels:
# Assay in all cases: MAPPIT interaction score (arbitrary units); higher = stronger binary interaction signal, active = hit call of the paper
# CG6664 = details: MAPPIT configuration: N-N; pair source set: DPIM
# CG6683 = details: MAPPIT configuration: N-N; pair source set: Lit-BS-16
# CG8654 = details: MAPPIT configuration: N-N; pair source set: DPIM
# vih = details: MAPPIT configuration: N-N; pair source set: Curagen_low_conf
# CG6712 = details: MAPPIT configuration: N-N; pair source set: DPIM
# CG6933 = details: MAPPIT configuration: N-N; pair source set: Lit-BS-16
# CG6996 = details: MAPPIT configuration: N-N; pair source set: Finley_Y2H
# Mcad = details: MAPPIT configuration: N-N; pair source set: Lit-BS-16
# Treh = details: MAPPIT configuration: N-N; pair source set: Finley_Y2H
# Unr = details: pair source set: Lit-BM-16
# gcm = details: MAPPIT configuration: N-N; pair source set: Finley_Y2H
# noi = details: MAPPIT configuration: N-N; pair source set: Finley_Y2H
# prd = details: MAPPIT configuration: N-N; pair source set: Finley_Y2H
# 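Further: HEK293T cells with Epo stimulation, STAT-responsive firefly luciferase reporter, fold induction versus unstimulated cells divided by the larger fold induction of two negative controls lacking either bait or prey.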
binder,measurement,setting,value
B1,MAPPIT interaction score,CG6664,-0.12
B2,MAPPIT interaction score,CG6683,-0.52
same,MAPPIT interaction score,CG8654,0.0556
same,MAPPIT interaction score,vih,-0.155
B3,MAPPIT interaction score,CG6712,-0.225
B4,MAPPIT interaction score,CG6933,0.0283
B5,MAPPIT interaction score,CG6933,-0.387
B6,MAPPIT interaction score,CG6996,0.192
same,MAPPIT interaction score,Mcad,1.44
same,MAPPIT interaction score,Treh,-0.289
same,MAPPIT interaction score,Unr; MAPPIT configuration: N-C,3.02
same,MAPPIT interaction score,Unr; MAPPIT configuration: N-N,2.17
same,MAPPIT interaction score,gcm,-0.368
same,MAPPIT interaction score,noi,4.3 (active)
same,MAPPIT interaction score,prd,-0.691
